Results: PubChem BioAssay (Tox21)
Inconclusive results are not listed. The source made the active and inactive calls. Unless noted, the call rests on the fitted dose curve; in most records, active means well fitted curve in the direction sought with a large enough effect in the repeat runs; inconclusive means weak or mixed curves; inactive means no such curve, though single readings can be large; an effect the other way counts as inactive or inconclusive.

Key:
[1] = qHTS assay to identify small molecule agonists of the peroxisome proliferator-activated receptor delta (PPARd) signaling pathway - cell viability counter screen (AID 743211); further: nearly all actives have a fitted effect of over 55% in size
Procedure, shortened: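 HEK293H PPARd-bla, 3000 cells/well; 5 h preincubation 37C/5% CO2; cpd in DMSO, 17 h 37C; B/G FRET substrate 2 h RT; CellTiter-Glo 30 min RT, luminescence.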

[2] = biological target: Peroxisome proliferator-activated receptor delta (Homo sapiens) (UniProt Q03181); assay: qHTS assay to identify small molecule agonists of the peroxisome proliferator-activated receptor delta (PPARd) signaling pathway (AID 743212; calls by dose curve)
Chain of Peroxisome proliferator-activated receptor delta (Homo sapiens) (Q03181 whole entry, looked up): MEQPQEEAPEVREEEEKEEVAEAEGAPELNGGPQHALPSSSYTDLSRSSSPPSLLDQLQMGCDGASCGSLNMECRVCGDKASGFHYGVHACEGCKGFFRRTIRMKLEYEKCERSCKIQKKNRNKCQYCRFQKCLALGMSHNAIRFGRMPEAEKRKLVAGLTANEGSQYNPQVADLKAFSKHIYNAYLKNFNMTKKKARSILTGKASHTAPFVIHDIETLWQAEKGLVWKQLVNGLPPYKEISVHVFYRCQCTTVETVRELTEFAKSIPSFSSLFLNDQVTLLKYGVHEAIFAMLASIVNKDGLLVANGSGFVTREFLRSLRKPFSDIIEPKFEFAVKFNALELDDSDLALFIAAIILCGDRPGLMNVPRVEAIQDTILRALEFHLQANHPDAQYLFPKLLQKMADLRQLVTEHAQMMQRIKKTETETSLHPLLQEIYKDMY
Procedure, shortened: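 Tox21 library screened in GeneBLAzer PPARd UAS-bla HEK293H cells. After compound treatment at 37 C, a FRET-based beta-lactamase substrate was applied for 2 h and fluorescence recorded.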

[3] = qHTS assay to identify small molecule antagonists of the peroxisome proliferator-activated receptor delta (PPARd) signaling pathway - cell viability counter screen (AID 743213); further: nearly all actives have a fitted effect of over 50% in size
Procedure, shortened: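 CellTiter-Glo was added to PPARd-bla HEK293H wells following 17 h compound treatment in the presence of 300 nM L165041. Luminescence was recorded after 30 min at room temperature.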

[4] = qHTS assay to identify small molecule agonists of the farnesoid-X-receptor (FXR) signaling pathway - cell viability counter screen (AID 743218); further: nearly all actives have a fitted effect of over 45% in size
Procedure, shortened: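 Viability of FXR-bla HEK 293T cells is measured by ATP-based CellTiter-Glo luminescence following 16 h compound treatment at 37 C and a prior 2 h room-temperature beta-lactamase substrate step.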

[5] = biological target: Vitamin D3 receptor (Homo sapiens) (UniProt P11473); assay: qHTS assay to identify small molecule agonists of the vitamin D receptor (VDR) signaling pathway (AID 743222; calls by dose curve)
Chain of Vitamin D3 receptor (Homo sapiens) (P11473 whole entry, looked up): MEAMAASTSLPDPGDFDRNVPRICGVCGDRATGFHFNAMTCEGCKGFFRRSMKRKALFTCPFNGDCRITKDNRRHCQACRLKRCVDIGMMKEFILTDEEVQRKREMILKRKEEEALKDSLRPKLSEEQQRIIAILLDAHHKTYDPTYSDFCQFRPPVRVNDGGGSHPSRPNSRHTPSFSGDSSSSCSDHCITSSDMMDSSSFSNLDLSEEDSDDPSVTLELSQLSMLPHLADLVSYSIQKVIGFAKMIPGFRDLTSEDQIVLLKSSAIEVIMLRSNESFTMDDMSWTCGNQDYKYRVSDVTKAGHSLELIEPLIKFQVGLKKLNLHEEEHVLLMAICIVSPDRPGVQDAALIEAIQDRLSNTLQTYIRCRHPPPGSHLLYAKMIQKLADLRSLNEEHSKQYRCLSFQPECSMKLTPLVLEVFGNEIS
Procedure, shortened: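 Fluorescence from cleaved LiveBLAzer B/G FRET substrate served as readout. VDR-bla cells had been treated 16 h at 37C with test compounds in DMSO, following a 4 h settling period, and substrate was loaded for 2 h at RT.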

[6] = biological target: Vitamin D3 receptor (Homo sapiens) (UniProt P11473); assay: qHTS assay to identify small molecule antagonists of the vitamin D receptor (VDR) signaling pathway (AID 743223; active means well fitted inhibition curve with a large enough effect in the signal ratio in the repeat runs, not every such curve was filed as active; the % refers to the signal ratio)
Procedure, shortened: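 Antagonist mode uses 1alpha,25-dihydroxyvitamin D3 at 3 nM final as stimulus. VDR-bla cells receive compounds in DMSO, incubate 16 h at 37C, then a beta-lactamase FRET substrate for 2 h at room temperature before fluorescence measurement.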

[7] = qHTS assay to identify small molecule agonists of the vitamin D receptor (VDR) signaling pathway - cell viability counter screen (AID 743224); further: series mostly up to about 63 µM; nearly all actives have a fitted effect of over 50% in size
Procedure, shortened: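 Compounds were pin-transferred onto VDR-bla cells plated 4 h earlier; following 16 h incubation at 37C, cell viability was quantified by CellTiter-Glo luminescence after 30 min at room temperature.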

[8] = qHTS assay to identify small molecule antagonists of the vitamin D receptor (VDR) signaling pathway - cell viability counter screen (AID 743225); further: nearly all actives have a fitted effect of over 50% in size
Procedure, shortened: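 Read-out: CellTiter-Glo luminescence measured 30 min after reagent addition at room temperature. Cells were VDR-bla HEK 293T exposed 16 h at 37C, 5% CO2, to compound with 3 nM final calcitriol agonist.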

[9] = qHTS assay to identify small molecule agonists of the endoplasmic reticulum stress response signaling pathway (AID 1159516; active means well fitted activation curve with a large enough effect in the signal ratio in the repeat runs, not every such curve was filed as active; the % refers to the signal ratio)
Procedure, shortened: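 Using a HeLa line with an ESRE-driven beta-lactamase gene, agonist activity was measured by FRET substrate fluorescence (460 and 530 nm emission) after cells were treated with compounds for 5 hr at 37 C and 5% CO2.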

[10] = qHTS assay to identify small molecule agonists of the endoplasmic reticulum stress response signaling pathway - cell viability counter screen (AID 1159517; calls by dose curve;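 further: HeLa cells carrying an ER stress response element beta-lactamase reporter; series mostly up to about 61 µM; nearly all actives have a fitted effect of over 50% in size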)
Procedure, shortened: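 In parallel with the ESRE reporter read, cytotoxicity was scored by CellTiter-Glo luminescence (30 min, room temperature) on HeLa ESRE-bla cells dosed for 5 hr.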

[11] = biological target: Nuclear receptor ROR-gamma (Homo sapiens) (UniProt P51449); assay: qHTS assay to identify small molecule antagonists of the retinoid-related orphan receptor gamma (ROR-gamma) signaling pathway (AID 1159521)
Procedure, shortened: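 CHO Tet-on RORγ, RORE-luc reporter. Cpd 2 h pre-incubation, then dox hyclate 1 uM final, 16 h, 37 C/5% CO2. ONE-Glo luminescence; decrease = antagonist.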

[12] = qHTS assay to identify small molecule agonists of the AP-1 signaling pathway (AID 1159526; calls by dose curve)
[13] = biological target: Retinoic acid receptor RXR-alpha (Homo sapiens) (UniProt P19793); assay: qHTS assay to identify small molecule agonists of the RXR signaling pathway (AID 1159527; calls by dose curve; further: nearly all actives have a fitted effect of over 35% in size)
Chain of Retinoic acid receptor RXR-alpha (Homo sapiens) (P19793 whole entry, looked up): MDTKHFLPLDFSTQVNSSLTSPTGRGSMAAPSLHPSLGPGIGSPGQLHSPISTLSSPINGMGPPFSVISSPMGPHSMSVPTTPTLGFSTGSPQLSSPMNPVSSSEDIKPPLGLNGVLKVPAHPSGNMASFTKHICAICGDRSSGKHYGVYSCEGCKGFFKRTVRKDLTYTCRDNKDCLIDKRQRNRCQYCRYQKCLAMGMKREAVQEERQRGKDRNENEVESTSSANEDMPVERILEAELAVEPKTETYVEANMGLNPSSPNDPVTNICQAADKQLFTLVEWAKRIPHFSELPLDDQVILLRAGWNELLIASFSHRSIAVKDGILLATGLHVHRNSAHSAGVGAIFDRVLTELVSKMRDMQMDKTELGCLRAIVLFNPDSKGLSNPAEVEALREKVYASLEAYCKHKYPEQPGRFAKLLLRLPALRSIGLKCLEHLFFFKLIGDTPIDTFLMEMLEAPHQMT
Procedure, shortened: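 Read-out: beta-lactamase FRET ratio (405 nm excitation, 460 and 530 nm emission) after 2 hr substrate loading at room temperature. Cells were RXR-alpha-UAS-bla HEK 293T treated with compounds for 16 hr in 2% charcoal-stripped FBS medium.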

[14] = qHTS assay to identify small molecule antagonists of the farnesoid-X-receptor (FXR) signaling pathway - cell viability counter screen (AID 743221; active means well fitted cell-killing curve with a large enough effect in the repeat runs, not every such curve was filed as active; further: nearly all actives have a fitted effect of over 50% in size)
Procedure, shortened: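 Luminescence from CellTiter-Glo measures cytotoxicity in GeneBLAzer FXR-UAS-bla HEK 293T cells. Cells were exposed to compounds with 50 uM chenodeoxycholic acid (final) for 16 h at 37 C, in wells also used for the reporter readout.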

[15] = qHTS assay to identify small molecule antagonists of the retinoid-related orphan receptor gamma (ROR-gamma) signaling pathway - cell viability counter screen (AID 1159520); further: nearly all actives have a fitted effect of over 50% in size
Procedure, shortened: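 Tet-on ROR gamma CHO cells were given compounds for 2 hr, then doxycycline hyclate at 1 uM final, and incubated 16 hr at 37 C. Viability was measured as ATP content by CellTiter-Glo luminescence.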

[16] = biological target: Peroxisome proliferator-activated receptor delta (Homo sapiens) (UniProt Q03181); assay: qHTS assay to identify small molecule antagonists of the peroxisome proliferator-activated receptor delta (PPARd) signaling pathway (AID 743215; active means well fitted inhibition curve with a large enough effect in the signal ratio in the repeat runs, not every such curve was filed as active; the % refers to the signal ratio;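 further: cells stimulated with agonist L165041 at 300 nM final during compound exposure; series mostly up to about 62 µM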)
Procedure, shortened: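 Plated HEK293H PPARd-bla cells rested 5 h at 37 C and 5% CO2. Compound, then agonist L165041 at 300 nM final, was added; 17 h at 37 C followed. Substrate loading, 2 h room temperature, fluorescence measured.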

[17] = qHTS assay to identify small molecule agonists of the AP-1 signaling pathway - cell viability counter screen (AID 1159525; calls by dose curve; further: nearly all actives have a fitted effect of over 55% in size)
Procedure, shortened: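 Same-well cytotoxicity counter screen of the Tox21 10K library in ME-180 cells. The readout is ATP-dependent luminescence after 5 h compound treatment. Data are normalised to DMSO and tetra n-octyl ammonium bromide controls.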

[18] = biological target: Bile acid receptor (Homo sapiens) (UniProt Q96RI1); assay: qHTS assay to identify small molecule antagonists of the farnesoid-X-receptor (FXR) signaling pathway (AID 743217; active means well fitted inhibition curve with a large enough effect in the signal ratio in the repeat runs, not every such curve was filed as active; the % refers to the signal ratio)
Chain of Bile acid receptor (Homo sapiens) (Q96RI1 whole entry, looked up): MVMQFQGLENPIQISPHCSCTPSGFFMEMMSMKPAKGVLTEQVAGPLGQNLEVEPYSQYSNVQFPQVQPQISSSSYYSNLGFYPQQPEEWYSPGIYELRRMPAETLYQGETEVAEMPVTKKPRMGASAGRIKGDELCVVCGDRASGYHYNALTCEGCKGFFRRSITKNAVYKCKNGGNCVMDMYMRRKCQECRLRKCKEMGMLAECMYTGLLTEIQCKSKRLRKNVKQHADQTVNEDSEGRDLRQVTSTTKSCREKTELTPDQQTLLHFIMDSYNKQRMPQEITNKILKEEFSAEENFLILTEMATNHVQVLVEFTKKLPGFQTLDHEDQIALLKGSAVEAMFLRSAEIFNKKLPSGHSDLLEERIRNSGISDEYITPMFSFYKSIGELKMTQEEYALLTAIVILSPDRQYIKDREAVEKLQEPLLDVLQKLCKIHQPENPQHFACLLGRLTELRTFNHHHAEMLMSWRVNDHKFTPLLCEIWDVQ
Procedure, shortened: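 Screen of the Tox21 10K library in quantitative HTS format using FXR-UAS-bla HEK 293T reporter cells. Agonist chenodeoxycholic acid, 50 uM final, added with compounds; 16 h incubation at 37 °C; beta-lactamase FRET fluorescence measured.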

[19] = biological target: Bile acid receptor (Homo sapiens) (UniProt Q96RI1); assay: qHTS assay to identify small molecule agonists of the farnesoid-X-receptor (FXR) signaling pathway (AID 743220; active means well fitted activation curve with a large enough effect in the signal ratio in the repeat runs, not every such curve was filed as active; the % refers to the signal ratio)
Procedure, shortened: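 FXR-UAS-bla HEK 293T cells carrying a UAS-driven beta-lactamase reporter were plated for 5 h at 37C/5% CO2, then exposed to DMSO-dissolved Tox21 10K compounds for 16 h at 37C. A LiveBLAzer B/G FRET substrate was loaded for 2 h at room temperature before fluorescence reading.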

Measured: Potency

Cc1cc(C)c(S(=O)(=O)O)cc1N=Nc1cc(S(=O)(=O)O)c2ccccc2c1O
not listed: [14] | [15] | [16] | [17] | [18] | [19]
inactive: all other assays above

CN(c1nccc(=O)[nH]1)C1CCN(c2nc3ccccc3n2Cc2ccc(F)cc2)CC1
inactive: [4] | [14] | [5] | [7] | [8] | [9] | [10] | [15] | [11] | [12]

CC(C(=O)O)c1ccc(-c2ccccc2)c(F)c1 (stereo not given)
not listed: [2] | [13] | [14] | [17] | [18] | [19]
inactive: all other assays above

Cc1ccc(C(C)c2ccc(C)c(C)c2)cc1C
not listed: [7] | [13] | [18] | [19]
inactive: all other assays above

COc1cc(C(C)(C)C)c(O)c(C(C)(C)C)c1
not listed: [7] | [12] | [13]
inactive: all other assays above

Cc1cccc(C(C)(C)C)c1O
not listed: [2] | [12] | [16] | [18] | [19]
inactive: all other assays above

Nc1nc(CC(=O)O)cs1
not listed: [8] | [9] | [13] | [15] | [18] | [19]
inactive: all other assays above

Oc1ccc(C(O)CNCCCCCCNCC(O)c2ccc(O)c(O)c2)cc1O (stereo not given)
not listed: [7] | [13] | [15] | [16] | [18] | [19]
inactive: all other assays above

O=[N+]([O-])c1cccc(Cl)c1Cl
not listed: [6] | [9] | [13] | [15] | [16]
inactive: all other assays above

CCCCCCCCCCCCCCCC(=O)OC/C=C(C)/C=C/C=C(C)/C=C/C1=C(C)CCCC1(C)C
not listed: [4] | [9] | [13] | [16] | [17]
inactive: all other assays above
